Experimental data taken from ChEMBL document CHEMBL1857833, “Screening and optimization of specific chemical series against human African Trypanosomiasis (HAT)”.
Where “and” joins values, the source holds several entries; their conditions need not be identical. Identical values can stand only once. Among all 4,400 compounds or so, about 390 (8.9%) showed an effect of 50% or more. The entries come from a sample that favours strong results as a whole.

These molecules were tested on Trypanosoma brucei (assay: DNDI: Inhibition of Human African Trypanosomiasis, SBRI 427, in vitro at 2 ug.mL-1).
Assay type: functional
`Brc1ccccc1-c1nc(CNCCN2CCOCC2)co1` was tested, and the “% inhibition” value was 9%. With `CC1CC(C)CN(/C(=N\O)c2ccc(Oc3ccc(Cl)cc3)nc2)C1` (configuration not stated) the “% inhibition” value was 0%. For `CC(C)COc1ncccc1/C(=N/O)NC1CC(C)CC(C)(C)C1` (configuration not stated), the “% inhibition” value was -8%. `COc1ccc(Oc2cc(/C(=N/O)NCc3cc(F)cc(F)c3)ccn2)cc1` was tested, and the “% inhibition” value was 5%. `CC1C=CC(C)N1Cc1coc(-c2ccccc2Cl)n1` (configuration not stated) was tested, and the “% inhibition” value was 0%. With `CSc1ccc(Oc2nc(C)ccc2/C(=N/O)NCc2ccco2)cc1` the “% inhibition” value was -3%. In the case of `COc1ccccc1CNCc1coc(-c2ccc(Br)cc2)n1`, the “% inhibition” value was 3%. With `COCC(C)N/C(=N\O)c1cccnc1OCC(C)C` (configuration not stated) the “% inhibition” value was 5%. With `O/N=C(/c1cccnc1Oc1ccc(F)cc1Cl)N1CCCC1` the “% inhibition” value was 13%. With `Cc1ccc(/C(=N/O)NC2CC2)c(Oc2ccc3ccccc3c2)n1` the “% inhibition” value was 16%. For `CCCCN(CC#N)Cc1coc(-c2ccc(C)cc2)n1`, the “% inhibition” value was 7%. With `COc1cc(C)ccc1Oc1ncccc1/C(=N/O)NCc1ccccn1` the “% inhibition” value was -7%. `N/C(=N\O)c1cccnc1Oc1ccc(Cl)cc1` was tested, and the “% inhibition” value was 59%. In the case of `O/N=C(/c1cccnc1Oc1ccccc1F)N1CCOCC1`, the “% inhibition” value was 13%. For `COc1ccc(CN/C(=N\O)c2ccc(C)nc2Oc2cc(Cl)ccc2Cl)cc1`, the “% inhibition” value was 14%. `CCOc1ccc(-c2nc(CNC(CC)c3ccccc3)co2)cc1` (configuration not stated) was tested, and the “% inhibition” value was 1% and -14%. With `Fc1ccc(-c2nc(CNC3CCc4ccccc43)co2)cc1` (configuration not stated) the “% inhibition” value was 28%. With `Cc1cc(C)cc(Oc2ccc(/C(=N/O)NC3CCCCC3)cn2)c1` the “% inhibition” value was 99%. With `Cc1ccc(/C(=N/O)N2CCCCC2)c(Oc2cccc(F)c2)n1` the “% inhibition” value was 16%. In the case of `Cc1ccc(Oc2ccc(/C(=N/O)NCC3CC3)cn2)c(C)c1`, the “% inhibition” value was 98%. `COc1ccc(CNCc2coc(-c3ccc(C(F)(F)F)cc3)n2)c(OC)c1` was tested, and the “% inhibition” value was 11%. For `CCCCN(CCC#N)Cc1coc(-c2ccc(O)cc2)n1`, the “% inhibition” value was -26%. `Cc1ccc(/C(=N/O)N(C)Cc2ccco2)c(Oc2cccc(C(C)C)c2)n1` was tested, and the “% inhibition” value was 67%. `COc1cc2c(cc1OC)C(C(C)C)N(Cc1coc(-c3ccc(C)cc3)n1)CC2` (configuration not stated) was tested, and the “% inhibition” value was 27%. For `CC1CCCC(NCc2coc(-c3ccccc3Br)n2)C1C` (configuration not stated), the “% inhibition” value was 98%. In the case of `CCN1CCN(Cc2coc(-c3ccc(C(F)(F)F)cc3)n2)CC1`, the “% inhibition” value was 10%. In the case of `COc1ccc(Oc2nc(C)ccc2/C(=N/O)N2CCC=N2)cc1`, the “% inhibition” value was 8%. `CC1CCC(N/C(=N\O)c2cccnc2Oc2ccc(F)cc2Cl)CC1` (configuration not stated) was tested, and the “% inhibition” value was 95%. With `c1coc(-c2nc(CN3CCN(Cc4ccc5c(c4)OCO5)CC3)co2)c1` the “% inhibition” value was -2%. `CC(C)C(C)NCc1coc(-c2ccc(C(C)(C)C)cc2)n1` (configuration not stated) was tested, and the “% inhibition” value was 72%. With `NCCc1cn(Cc2coc(-c3ccccc3F)n2)cn1` the “% inhibition” value was 40%. In the case of `Cc1ccc(/C(=N/O)NC2CCCCC2)c(Oc2ccc3ccccc3c2)n1`, the “% inhibition” value was 97%. With `O/N=C(\NCc1cccnc1)c1cccnc1Oc1ccc(F)cc1Cl` the “% inhibition” value was 14%. In the case of `O/N=C(\Nc1ccccc1)c1cccnc1Oc1ccccc1F`, the “% inhibition” value was 2%. For `COc1ccc(CN/C(=N\O)c2ccc(C)nc2OCc2ccccc2F)cc1`, the “% inhibition” value was -1%. With `O/N=C(\NCc1cccnc1)c1cccnc1Oc1ccc(F)cc1` the “% inhibition” value was 2%. In the case of `CC(C)COc1ncccc1/C(=N/O)NC1CCN(Cc2ccccc2)C1` (configuration not stated), the “% inhibition” value was -2%. In the case of `CC1CCC(N/C(=N\O)c2ccc(Oc3ccc(-n4ccnc4)cc3)nc2)CC1` (configuration not stated), the “% inhibition” value was 21%. For `O/N=C(/c1ccc(Oc2cccc3ccccc23)nc1)N1CCCCCC1`, the “% inhibition” value was 25%. For `Cc1cc(C)cc(Oc2ccc(/C(=N/O)Nc3ccccc3)cn2)c1`, the “% inhibition” value was 0%. `CCOc1ccc(-c2nc(CNC3CCN(Cc4ccccc4)C3)co2)cc1` (configuration not stated) was tested, and the “% inhibition” value was 6%. In the case of `COc1ccc(Oc2nc(C)ccc2/C(=N/O)NCc2cc(F)cc(F)c2)cc1`, the “% inhibition” value was -8%. For `CC1CC(N/C(=N\O)c2ccnc(Oc3cc(Cl)ccc3Cl)c2)CC(C)(C)C1` (configuration not stated), the “% inhibition” value was 9%. For `CCOc1ccccc1-c1nc(CN2CCN(CC)CC2)co1`, the “% inhibition” value was 16%. With `COc1cc(C)ccc1Oc1nc(C)ccc1/C(=N/O)NCc1ccccn1` the “% inhibition” value was -7%. With `O/N=C(\NC1CCC1)c1cccnc1Oc1ccccc1OCc1ccccc1` the “% inhibition” value was 97%. For `CCCCCCC(C)NCc1coc(-c2cccc(C)c2)n1` (configuration not stated), the “% inhibition” value was 0%. With `CC(C)CN/C(=N\O)c1ccc(Oc2ccc3ccccc3c2)nc1` the “% inhibition” value was 2%. With `COCC(C)N/C(=N\O)c1ccc(Oc2cc(Cl)ccc2Cl)nc1` (configuration not stated) the “% inhibition” value was 23%. `CN(Cc1coc(-c2ccc(C(F)(F)F)cc2)n1)CC1OCCO1` was tested, and the “% inhibition” value was -7%. `Cc1ccc(-c2nc(CN3CCN(c4ccc(F)cc4)CC3)co2)cc1` was tested, and the “% inhibition” value was 0%. `Cc1cccc(-c2nc(Cn3cc(-c4ccccc4)c(C)n3)co2)c1` was tested, and the “% inhibition” value was -11%. For `O/N=C(\NCc1c(F)cccc1F)c1ccnc(Oc2ccc(F)c(Cl)c2)c1`, the “% inhibition” value was 30%. With `Cc1cn(/C(=N\O)c2ccc(Oc3ccc(Cl)cc3)nc2)cn1` the “% inhibition” value was 5%. In the case of `COc1cc(-c2nc(Cn3ccnc3C)co2)cc(OC)c1OC`, the “% inhibition” value was -1%. With `Cc1cccc(Oc2nc(C)ccc2/C(=N/O)NCC(C)C)c1` the “% inhibition” value was 94%. For `CCN(CC)CCCC(C)NCc1coc(-c2ccccc2Cl)n1` (configuration not stated), the “% inhibition” value was 94%. With `O/N=C(/c1ccnc(Oc2cccc(F)c2)c1)N1CCC=N1` the “% inhibition” value was 4%. For `N/C(=N\O)c1cccnc1Oc1cccc(C(F)(F)F)c1`, the “% inhibition” value was 46%. With `Cc1ccc(Oc2nc(C)ccc2/C(=N/O)NCC2CCCCC2)c(C)c1` the “% inhibition” value was 62%. With `CCN1CCN(Cc2coc(-c3ccc(Cl)cc3Cl)n2)CC1` the “% inhibition” value was 22%. With `O/N=C(/c1ccnc(Oc2ccc(F)c(Cl)c2)c1)N1CC=CCC1` the “% inhibition” value was 17%. For `CCC(CC)N/C(=N\O)c1ccc(C)nc1Oc1ccc(SC)cc1`, the “% inhibition” value was 99%. In the case of `CCN(/C(=N\O)c1ccnc(Oc2ccc(Cl)cc2)c1)C(C)C`, the “% inhibition” value was 74%. With `COCCN(/C(=N\O)c1ccnc(Oc2ccc(Cl)cc2)c1)C(C)C` the “% inhibition” value was 28%. For `CCOC(=O)C1CCCCN1Cc1coc(-c2ccccc2Br)n1` (configuration not stated), the “% inhibition” value was -3%. `CSc1ccc(Oc2nc(C)ccc2/C(=N/O)N2c3ccccc3CCC2C)cc1C` (configuration not stated) was tested, and the “% inhibition” value was 0%. For `N/C(=N\O)c1cccnc1Oc1ccc(F)c(Cl)c1`, the “% inhibition” value was 10%. With `COc1ccc(-c2nc(CNCc3ccc(C(F)(F)F)cc3)co2)cc1` the “% inhibition” value was 2%. For `C=CCc1ccc(Oc2cc(/C(=N/O)NCc3cccc(OC)c3)ccn2)c(OC)c1`, the “% inhibition” value was 35%. In the case of `O/N=C(\NCc1cccs1)c1cccnc1Oc1ccc2oc3ccccc3c2c1`, the “% inhibition” value was 75%. With `Fc1ccc(-c2nc(CNC3CCCCC3)co2)cc1` the “% inhibition” value was 8%. With `O/N=C(\NC1CCC1)c1ccc(Oc2ccc3oc4ccccc4c3c2)nc1` the “% inhibition” value was 94%. With `C[C@H]1C(NCc2coc(-c3cccc(F)c3)n2)C[C@@H]2C[C@H]1C2(C)C` (some centres not stated) the “% inhibition” value was 99%. `Nc1cc(-c2ccccc2)n(Cc2coc(-c3ccc(OC(F)(F)F)cc3)n2)n1` was tested, and the “% inhibition” value was -3%. `O/N=C(\NCc1cccs1)c1cccnc1Oc1cccc(C(F)(F)F)c1` was tested, and the “% inhibition” value was -12%. `O/N=C(/c1ccc(Oc2ccc3ccccc3c2)nc1)N1CCCCC1` was tested, and the “% inhibition” value was 12%. With `Brc1ccccc1-c1nc(CNC2CCN(Cc3ccccc3)C2)co1` (configuration not stated) the “% inhibition” value was -6%. In the case of `O/N=C(\NC1CCCC1)c1ccnc(Oc2ccc(F)c(F)c2)c1`, the “% inhibition” value was 101%. In the case of `O/N=C(/c1ccnc(Oc2cccc3c2CCCC3)c1)N1CCN(c2ccccc2)CC1`, the “% inhibition” value was 22%. In the case of `CC1(C)Cc2cccc(Oc3ccc(/C(=N/O)NCC4CCCCC4)cn3)c2O1`, the “% inhibition” value was 34%. In the case of `COCCN/C(=N\O)c1cccnc1Oc1cccc(C(F)(F)F)c1`, the “% inhibition” value was 1%. For `Cc1ccc(/C(=N/O)N(C)Cc2cccnc2)c(Oc2cccnc2)n1`, the “% inhibition” value was 10%. For `Clc1ccccc1-c1nc(CN2CCN(c3ccccn3)CC2)co1`, the “% inhibition” value was 4%. With `CC(C)c1ccc(Oc2ncccc2/C(=N/O)NCc2ccco2)cc1` the “% inhibition” value was 96%. For `COc1cc(-c2nc(CNCC(c3ccccc3)c3ccccc3)co2)cc(OC)c1OC`, the “% inhibition” value was 22%. `O/N=C(/c1cccnc1OCc1cccc(F)c1)N1CCN(c2ccccc2)CC1` was tested, and the “% inhibition” value was -1%. In the case of `CN(/C(=N\O)c1cccnc1Oc1ccc(-n2cncn2)cc1)C1CCCCC1`, the “% inhibition” value was 14%. With `Cc1ccc(Oc2ccc(/C(=N/O)Nc3ccccc3)cn2)c(C)c1` the “% inhibition” value was 22%. With `O/N=C(\NCc1ccccn1)c1cccnc1Oc1ccc(Cl)cc1` the “% inhibition” value was 10%. In the case of `COc1ccc(-c2nc(CN(Cc3ccccn3)Cc3ccccn3)co2)cc1`, the “% inhibition” value was 46%. In the case of `O/N=C(\NCc1ccccc1F)c1cccnc1OCc1cccc(F)c1`, the “% inhibition” value was 29%. For `CC1CC(C)CN(/C(=N\O)c2ccc(Oc3cccc4cccnc34)nc2)C1` (configuration not stated), the “% inhibition” value was -24%. In the case of `CCC(CC)N/C(=N\O)c1ccc(C)nc1Oc1ccc(C)cc1`, the “% inhibition” value was 70%. For `CCCN(CC1CC1)/C(=N\O)c1ccc(C)nc1Oc1cccc(C)c1`, the “% inhibition” value was -4%. With `CC(=O)c1ccc(N/C(=N\O)c2cccnc2Oc2ccccc2OCc2ccccc2)cc1` the “% inhibition” value was -2%. In the case of `CCOc1ccccc1-c1nc(CN[C@H](C)c2ccc(C)cc2)co1`, the “% inhibition” value was 10%. For `Cc1ccc(/C(N)=N/O)c(Oc2c(F)c(F)cc(F)c2F)n1`, the “% inhibition” value was 4%. In the case of `COc1ccc(-c2nc(Cn3ccnc3C(C)C)co2)cc1`, the “% inhibition” value was 29%. `COC(=O)C1CCN(/C(=N\O)c2cccnc2OCC(F)(F)F)CC1` was tested, and the “% inhibition” value was 12%. `COCC(C)N/C(=N\O)c1cccnc1Oc1ccccc1OC(C)C` (configuration not stated) was tested, and the “% inhibition” value was -8%. With `COCC(C)N/C(=N\O)c1cccnc1Oc1ccc(C(C)C)cc1` (configuration not stated) the “% inhibition” value was 99%. In the case of `CC1CC(N/C(=N\O)c2ccc(Oc3c(F)c(F)cc(F)c3F)nc2)CC(C)(C)C1` (configuration not stated), the “% inhibition” value was 22%. With `COc1ccc(Oc2nc(C)ccc2/C(=N/O)NC2CC2)cc1` the “% inhibition” value was 4%. With `O/N=C(\NCc1cc(F)ccc1F)c1cccnc1Oc1ccc(Cl)cc1` the “% inhibition” value was 12%. `CCOc1ccccc1CN/C(=N\O)c1ccc(Oc2cc(C)cc(C)c2)nc1` was tested, and the “% inhibition” value was 28%. For `Cc1cc(N2CCN(Cc3coc(-c4cccc5ccccc45)n3)CC2)c2ccccc2n1`, the “% inhibition” value was 52%. For `Cc1ccc(Oc2nc(C)ccc2/C(=N/O)N2CCN(c3ccccc3)CC2)c(C)c1`, the “% inhibition” value was 15%. With `Cc1ccc(CN/C(=N\O)c2cccnc2Oc2cc(Cl)ccc2Cl)o1` the “% inhibition” value was 100%. For `Cc1ccc(/C(=N/O)N2c3ccccc3CCC2C)c(Oc2cccc(F)c2)n1` (configuration not stated), the “% inhibition” value was 34%. With `CSc1ccc(Oc2nc(C)ccc2/C(=N/O)NC2CC(C)CC(C)(C)C2)cc1` (configuration not stated) the “% inhibition” value was 10%. `COc1ccc(-c2nc(CNC3CCN(Cc4ccccc4)C3)co2)cc1` (configuration not stated) was tested, and the “% inhibition” value was 12%.
